The full data set covers some 8,800 targets. This sample favours those with a hit. About 0.5% of all pairs of compound and target were hits. A number with no mark means an inactive call.
Columns and labels:
Test in all cases: log2 fold change, soluble protein after heating vs DMSO (PISA); higher = thermal stabilisation; K562 lysate, 10 uM; active = over 0.2 and 3.5 SD of the protein, either way, in both replicates (recomputed)
vemurafenib = compound: CCCS(=O)(=O)Nc1ccc(F)c(C(=O)c2c[nH]c3ncc(-c4ccc(Cl)cc4)cc23)c1F [vemurafenib]
Procedure, shortened: (§1)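 To prepare the extract, K562 pellets were dounce-homogenised in PBS pH 7.4 with 1 mM MgCl2, giving crude material at 1 mg/mL protein. This was treated with 10 μM compound for 30 min, then heated in aliquots for 3 min over 48°C-58°C before pooling and addition of NP-40 to 0.5% at 4°C. Centrifugation at 21,000xg for 90 min left soluble protein in the supernatant, which TMTpro 16plex LC-MS/MS quantified with equalised channel sums. Results are log-two fold changes in thermal stability compared with solvent controls, from duplicates.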

[1] = compound: CCCS(=O)(=O)Nc1ccc(F)c(C(=O)c2c[nH]c3ncc(Cl)cc23)c1F
Procedure, shortened: as §1

barasertib = compound: CCN(CCCOc1ccc2c(Nc3cc(CC(=O)Nc4cccc(F)c4)[nH]n3)ncnc2c1)CCOP(=O)(O)O [barasertib]
Procedure, shortened: as §1

[2] = compound: CC[C@@H]1C(=O)N(C)c2cnc(Nc3ccc(C(=O)NC4CCN(C)CC4)cc3OC)nc2N1C1CCCC1
Procedure, shortened: as §1

volasertib = compound: CC[C@@H]1C(=O)N(C)c2cnc(Nc3ccc(C(=O)N[C@H]4CC[C@H](N5CCN(CC6CC6)CC5)CC4)cc3OC)nc2N1C(C)C [volasertib]
Procedure, shortened: as §1

[3] = compound: CCn1c(C(=O)N(C2CC2)C2CC2)cc2c3c(ncn3C)c(Nc3cc(C)n(C)n3)nc21
Procedure, shortened: as §1

[4] = compound: CCn1cc(-c2ccnc3[nH]c(-c4cccc(CN(C)C)c4)cc23)c(-c2ccc(NC(=O)N(C)C)cc2)n1
Procedure, shortened: as §1

[5] = compound: CN1CCC(CNc2ccc3ncc(-c4cccc(OC(F)(F)F)c4)n3n2)CC1
Procedure, shortened: as §1

saracatinib = compound: CN1CCN(CCOc2cc(OC3CCOCC3)c3c(Nc4c(Cl)ccc5c4OCO5)ncnc3c2)CC1 [saracatinib]
Procedure, shortened: as §1

sotrastaurin = compound: CN1CCN(c2nc(C3=C(c4c[nH]c5ccccc45)C(=O)NC3=O)c3ccccc3n2)CC1 [sotrastaurin]
Procedure, shortened: as §1

Chain of UniProt Q9BQS8 (Q9BQS8 whole entry, looked up): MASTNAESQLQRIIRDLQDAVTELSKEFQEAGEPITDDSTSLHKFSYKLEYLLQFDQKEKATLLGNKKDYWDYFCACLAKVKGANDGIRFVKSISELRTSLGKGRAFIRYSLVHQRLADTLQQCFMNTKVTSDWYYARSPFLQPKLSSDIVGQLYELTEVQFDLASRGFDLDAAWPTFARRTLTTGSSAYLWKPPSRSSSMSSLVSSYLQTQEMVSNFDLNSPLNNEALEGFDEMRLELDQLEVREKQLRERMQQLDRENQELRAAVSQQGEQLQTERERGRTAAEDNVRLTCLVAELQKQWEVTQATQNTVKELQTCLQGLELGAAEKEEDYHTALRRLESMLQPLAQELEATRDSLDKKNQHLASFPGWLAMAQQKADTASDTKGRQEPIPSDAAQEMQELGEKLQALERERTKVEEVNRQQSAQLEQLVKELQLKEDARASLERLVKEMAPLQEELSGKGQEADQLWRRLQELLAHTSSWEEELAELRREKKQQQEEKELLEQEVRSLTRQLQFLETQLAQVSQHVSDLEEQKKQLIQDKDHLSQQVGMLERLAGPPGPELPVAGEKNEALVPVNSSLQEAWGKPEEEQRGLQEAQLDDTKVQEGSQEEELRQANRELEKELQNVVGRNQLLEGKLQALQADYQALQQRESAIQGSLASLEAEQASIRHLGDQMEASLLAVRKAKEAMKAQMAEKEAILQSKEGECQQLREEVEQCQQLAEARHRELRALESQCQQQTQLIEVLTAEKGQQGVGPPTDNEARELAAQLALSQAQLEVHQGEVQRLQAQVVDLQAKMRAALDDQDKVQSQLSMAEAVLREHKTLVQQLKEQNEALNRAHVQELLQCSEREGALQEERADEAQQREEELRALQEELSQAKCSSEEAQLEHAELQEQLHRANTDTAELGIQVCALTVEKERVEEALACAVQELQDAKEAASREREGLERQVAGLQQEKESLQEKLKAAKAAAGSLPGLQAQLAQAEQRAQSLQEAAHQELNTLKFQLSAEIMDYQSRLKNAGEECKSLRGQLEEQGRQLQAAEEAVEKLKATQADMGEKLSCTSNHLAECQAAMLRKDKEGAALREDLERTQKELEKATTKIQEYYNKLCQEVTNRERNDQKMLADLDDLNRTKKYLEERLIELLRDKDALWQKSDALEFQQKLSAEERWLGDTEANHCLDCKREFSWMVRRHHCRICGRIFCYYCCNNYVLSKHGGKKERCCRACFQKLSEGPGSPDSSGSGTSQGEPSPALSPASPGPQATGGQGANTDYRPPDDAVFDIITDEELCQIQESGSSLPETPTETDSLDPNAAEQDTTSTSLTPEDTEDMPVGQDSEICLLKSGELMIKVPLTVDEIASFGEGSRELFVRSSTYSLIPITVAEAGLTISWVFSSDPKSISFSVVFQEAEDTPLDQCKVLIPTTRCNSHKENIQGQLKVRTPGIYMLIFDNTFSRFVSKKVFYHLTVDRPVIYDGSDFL
Chain of UniProt Q96G46 (Q96G46 whole entry, looked up): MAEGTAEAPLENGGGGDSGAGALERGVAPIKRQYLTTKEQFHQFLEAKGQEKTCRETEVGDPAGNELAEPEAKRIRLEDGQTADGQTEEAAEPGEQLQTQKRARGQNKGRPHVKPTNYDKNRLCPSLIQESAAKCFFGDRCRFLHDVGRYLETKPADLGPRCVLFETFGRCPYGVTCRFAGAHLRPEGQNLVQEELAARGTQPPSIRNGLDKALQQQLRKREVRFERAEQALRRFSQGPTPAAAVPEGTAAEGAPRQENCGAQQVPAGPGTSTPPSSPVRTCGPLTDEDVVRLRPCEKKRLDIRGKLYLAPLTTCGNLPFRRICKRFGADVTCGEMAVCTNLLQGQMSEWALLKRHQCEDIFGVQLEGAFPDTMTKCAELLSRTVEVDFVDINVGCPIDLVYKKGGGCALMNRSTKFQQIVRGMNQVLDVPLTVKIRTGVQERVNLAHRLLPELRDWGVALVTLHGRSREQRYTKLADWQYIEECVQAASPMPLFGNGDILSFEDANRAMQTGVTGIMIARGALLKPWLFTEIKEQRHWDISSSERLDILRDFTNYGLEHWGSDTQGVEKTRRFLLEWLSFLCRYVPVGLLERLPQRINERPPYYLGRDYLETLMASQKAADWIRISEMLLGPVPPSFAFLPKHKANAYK
Chain of UniProt Q5T0N5 (Q5T0N5 whole entry, looked up): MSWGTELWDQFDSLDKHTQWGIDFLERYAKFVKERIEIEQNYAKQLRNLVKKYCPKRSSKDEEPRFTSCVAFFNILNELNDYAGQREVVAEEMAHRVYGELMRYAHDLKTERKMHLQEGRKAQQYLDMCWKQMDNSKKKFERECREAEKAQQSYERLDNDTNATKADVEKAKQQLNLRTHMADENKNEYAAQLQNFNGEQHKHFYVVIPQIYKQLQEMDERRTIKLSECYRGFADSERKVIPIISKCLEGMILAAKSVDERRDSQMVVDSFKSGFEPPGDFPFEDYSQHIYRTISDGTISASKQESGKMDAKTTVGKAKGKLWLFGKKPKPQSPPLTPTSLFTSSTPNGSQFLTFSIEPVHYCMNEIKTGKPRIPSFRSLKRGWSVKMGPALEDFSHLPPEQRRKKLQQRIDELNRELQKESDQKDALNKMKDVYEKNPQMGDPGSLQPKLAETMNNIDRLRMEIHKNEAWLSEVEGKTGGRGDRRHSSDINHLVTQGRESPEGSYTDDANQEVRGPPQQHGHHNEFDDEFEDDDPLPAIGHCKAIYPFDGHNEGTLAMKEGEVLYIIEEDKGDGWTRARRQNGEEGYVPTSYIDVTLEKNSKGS
Chain of UniProt Q8N6R0 (Q8N6R0 whole entry, looked up): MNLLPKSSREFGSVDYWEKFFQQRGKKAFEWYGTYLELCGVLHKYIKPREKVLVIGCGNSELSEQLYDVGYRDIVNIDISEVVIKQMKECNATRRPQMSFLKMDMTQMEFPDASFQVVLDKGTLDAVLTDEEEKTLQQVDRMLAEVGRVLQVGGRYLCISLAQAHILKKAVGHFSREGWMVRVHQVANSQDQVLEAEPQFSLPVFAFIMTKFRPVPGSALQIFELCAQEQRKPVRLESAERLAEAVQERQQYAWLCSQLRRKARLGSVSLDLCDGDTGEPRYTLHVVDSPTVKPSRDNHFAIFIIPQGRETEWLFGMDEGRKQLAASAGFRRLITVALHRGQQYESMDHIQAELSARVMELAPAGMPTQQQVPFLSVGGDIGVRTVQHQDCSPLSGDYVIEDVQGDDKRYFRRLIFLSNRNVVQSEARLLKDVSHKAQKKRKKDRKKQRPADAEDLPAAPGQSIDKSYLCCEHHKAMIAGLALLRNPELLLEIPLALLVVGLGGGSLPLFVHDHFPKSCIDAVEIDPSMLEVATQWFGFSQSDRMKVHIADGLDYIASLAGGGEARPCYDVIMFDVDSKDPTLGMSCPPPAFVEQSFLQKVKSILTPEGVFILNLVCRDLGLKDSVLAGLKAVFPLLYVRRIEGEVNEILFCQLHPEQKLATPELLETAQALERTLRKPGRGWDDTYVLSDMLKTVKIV
Chain of UniProt Q06547 (Q06547 whole entry, looked up): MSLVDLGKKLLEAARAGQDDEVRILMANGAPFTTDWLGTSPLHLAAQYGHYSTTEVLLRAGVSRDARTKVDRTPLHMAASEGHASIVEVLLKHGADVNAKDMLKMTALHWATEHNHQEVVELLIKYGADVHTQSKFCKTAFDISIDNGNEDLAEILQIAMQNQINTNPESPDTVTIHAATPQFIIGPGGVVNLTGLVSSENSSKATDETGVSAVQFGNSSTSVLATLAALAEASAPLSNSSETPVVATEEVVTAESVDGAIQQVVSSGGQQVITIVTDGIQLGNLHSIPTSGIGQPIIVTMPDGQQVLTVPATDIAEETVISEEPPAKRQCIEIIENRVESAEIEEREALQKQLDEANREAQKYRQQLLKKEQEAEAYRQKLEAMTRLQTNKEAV
Chain of UniProt Q8IY81 (Q8IY81 whole entry, looked up): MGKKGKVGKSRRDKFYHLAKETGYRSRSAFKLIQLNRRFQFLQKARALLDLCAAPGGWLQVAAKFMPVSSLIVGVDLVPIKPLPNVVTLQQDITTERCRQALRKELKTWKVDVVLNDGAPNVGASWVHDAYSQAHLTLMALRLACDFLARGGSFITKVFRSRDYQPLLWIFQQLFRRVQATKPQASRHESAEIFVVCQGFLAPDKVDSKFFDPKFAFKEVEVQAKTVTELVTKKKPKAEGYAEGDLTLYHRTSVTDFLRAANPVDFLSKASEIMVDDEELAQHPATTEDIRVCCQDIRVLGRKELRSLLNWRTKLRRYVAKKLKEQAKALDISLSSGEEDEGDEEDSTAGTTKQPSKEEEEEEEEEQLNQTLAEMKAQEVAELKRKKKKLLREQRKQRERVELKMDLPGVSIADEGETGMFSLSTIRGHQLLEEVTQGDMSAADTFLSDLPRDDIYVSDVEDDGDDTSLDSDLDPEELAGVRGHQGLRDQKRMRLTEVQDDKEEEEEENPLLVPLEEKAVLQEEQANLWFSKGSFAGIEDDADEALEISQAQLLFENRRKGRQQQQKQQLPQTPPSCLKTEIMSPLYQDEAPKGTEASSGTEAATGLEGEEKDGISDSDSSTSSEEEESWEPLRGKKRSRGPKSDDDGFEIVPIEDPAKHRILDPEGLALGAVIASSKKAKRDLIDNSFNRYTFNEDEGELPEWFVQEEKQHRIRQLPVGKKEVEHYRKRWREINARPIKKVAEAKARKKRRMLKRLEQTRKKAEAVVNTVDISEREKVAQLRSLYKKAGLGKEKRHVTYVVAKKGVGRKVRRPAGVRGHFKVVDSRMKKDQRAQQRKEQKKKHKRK
Chain of UniProt O14893 (O14893 whole entry, looked up): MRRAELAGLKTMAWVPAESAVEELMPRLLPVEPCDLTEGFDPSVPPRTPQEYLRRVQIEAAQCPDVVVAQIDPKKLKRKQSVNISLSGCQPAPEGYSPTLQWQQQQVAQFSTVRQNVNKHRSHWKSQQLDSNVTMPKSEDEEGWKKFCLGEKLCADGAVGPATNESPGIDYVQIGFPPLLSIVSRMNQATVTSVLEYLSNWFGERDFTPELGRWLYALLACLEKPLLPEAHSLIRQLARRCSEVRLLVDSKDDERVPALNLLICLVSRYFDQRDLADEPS

Row | Target | log2 fold change (vemurafenib) | log2 fold change [1] | log2 fold change (barasertib) | log2 fold change [2] | log2 fold change (volasertib) | log2 fold change [3] | log2 fold change [4] | log2 fold change [5] | log2 fold change (saracatinib) | log2 fold change (sotrastaurin)
1 | EWSR1 isoform 5 (UniProt Q01844) | 0.033 | -0.023 | -0.013 | 0.039 | 0.045 | -0.006 | -0.019 | 0.021 | -0.017 | 0.037
2 | FOXJ3 (UniProt Q9UPW0) | 0.111 | 0.124 | 0.038 | 0.054 | -0.096 | 0.02 | 0.032 | -0.08 | 0.023 | 0.018
3 | EIF2AK2 (UniProt P19525) | 0.025 | 0.012 | -0.038 | -0.09 | -0.03 | -0.008 | -0.081 | 0.067 | -0.011 | 0.007
4 | GAMT (UniProt Q14353) | 0.037 | 0.045 | 0.112 | 0.036 | 0.007 | 0.011 | 0.003 | -0.029 | -0.014 | 0.018
5 | FNTB (UniProt P49356) | 0.055 | -0.009 | -0.036 | 0.285 (active) | 0.005 | 0.037 | -0.036 | 0.016 | 0.016 | 0.042
6 | EHD2 (UniProt Q9NZN4) | 0.046 | 0 | 0.022 | 0.007 | -0.111 | 0.005 | 0.016 | -0.066 | 0.075 | 0.017
7 | FNBP1L (UniProt Q5T0N5) | 0.003 | 0.029 | 0.167 | -0.085 | -0.068 | -0.013 | -0.024 | -0.019 | -0.013 | 0.048
8 | GCDH (UniProt Q92947) | 0.031 | 0.025 | -0.054 | 0.002 | 0.022 | -0.003 | -0.07 | -0.077 | -0.041 | -0.041
9 | EEF1AKNMT (UniProt Q8N6R0) | -0.007 | 0.041 | 0.008 | -0.08 | -0.026 | 0.053 | -0.026 | -0.031 | -0.017 | 0.008
10 | GDPD1 (UniProt Q8N9F7) | 0.116 | 0.055 | -0.005 | 0.041 | -0.008 | 0.004 | 0.074 | -0.032 | -0.023 | 0.005
11 | FAM120B (UniProt Q96EK7) | 0.001 | 0.045 | -0.009 | 0.01 | -0.029 | 0.033 | -0.011 | -0.085 | 0.005 | 0.008
12 | GABPB1 isoform 3 (UniProt Q06547) | 0.057 | 0.074 | 0.141 | -0.048 | -0.11 | -0.016 | -0.042 | -0.028 | -0.006 | -0.022
13 | EXOC3 (UniProt O60645) | 0.049 | 0.021 | 0.02 | -0.081 | -0.086 | 0.045 | -0.057 | -0.001 | 0.004 | 0.03
14 | EPN2 (UniProt O95208) | 0.019 | 0.027 | 0.043 | 0.044 | 0.016 | -0.002 | -0.417 (active) | 0.08 | 0.004 | 0.002
15 | EIF3I (UniProt Q13347) | 0.017 | 0.025 | 0.017 | -0.113 | -0.078 | 0.011 | -0.034 | -0.03 | -0.008 | 0.027
16 | GAPDH (UniProt P04406) | -0.031 | 0.002 | -0.016 | -0.006 | -0.002 | -0.009 | 0.042 | -0.032 | 0 | -0.01
17 | EEF1A1P5 (UniProt Q5VTE0) | 0.022 | 0.002 | -0.017 | 0.004 | -0.022 | -0.031 | -0.105 | 0.073 | -0.021 | 0.025
18 | FCHO1 (UniProt O14526) | 0.023 | 0.033 | 0.02 | 0.023 | -0.062 | -0.026 | -0.053 | -0.004 | 0.006 | -0.015
19 | FANCD2 isoform 1 (UniProt Q9BXW9) | 0.067 | 0.053 | 0.04 | 0.14 | -0.045 | 0.017 | -0.135 | 0.02 | 0.016 | -0.029
20 | DUS3L (UniProt Q96G46) | -0.055 | 0.004 | -0.038 | -0.025 | 0.005 | -0.043 | 0.246 (active) | -0.048 | 0.021 | 0.033
21 | FYCO1 isoform 4 (UniProt Q9BQS8) | 0.024 | 0.019 | 0.045 | 0.027 | -0.004 | 0.031 | -0.104 | 0.063 | 0.04 | 0
22 | ERI1 (UniProt Q8IV48) | 0.01 | 0.01 | 0.008 | -0.018 | -0.023 | -0.008 | 0.065 | -0.112 | -0.006 | 0.034
23 | FAM83D (UniProt Q9H4H8) | -0.015 | 0 | 0.074 | 0.045 | -0.047 | -0.01 | -0.052 | 0.029 | -0.008 | 0.032
24 | EMC7 (UniProt Q9NPA0) | 0.034 | 0.004 | -0.006 | 0.034 | 0 | -0.023 | -0.37 (active) | 0.125 | 0.005 | 0.026
25 | FTSJ3 (UniProt Q8IY81) | -0.004 | -0.011 | 0.006 | 0.011 | -0.033 | 0.024 | 0 | -0.005 | 0.015 | -0.003
26 | FLAD1 (UniProt Q8NFF5) | -0.051 | 0.022 | -0.063 | 0.055 | -0.028 | 0.01 | -0.002 | -0.035 | -0.001 | 0.075
27 | GEMIN2 (UniProt O14893) | 0.061 | -0.017 | 0.052 | 0.033 | 0.009 | 0.011 | -0.052 | 0.029 | 0.025 | -0.045
28 | FADS1, A0A0A0MR51 | -0.041 | 0.145 | -0.018 | 0.02 | -0.187 | -0.062 | -0.021 | -0.078 | -0.026 | -0.037
29 | EAPP (UniProt Q56P03) | 0.246 | 0.038 | -0.048 | 0.06 | 0.02 | 0.009 | -0.085 | -0.092 | 0.034 | -0.008
30 | FTL (UniProt P02792) | -0.063 | 0.047 | -0.005 | 0.03 | 0.06 | -0.327 | -0.041 | 0.092 | 0.058 | 0.036
